Our source for the Potency values is PubChem BioAssay (NCATS).

Several values for one entry are separate records, joined by “and”; a condition that tells them apart may be missing. Identical values can stand only once. Inconclusive results are not listed. Activity calls are given as the source filed them. The call rests on the fitted dose curve; in most records, active means well fitted inhibition curve with a large enough effect; inconclusive means small, poorly fitted or top-dose-only effect; inactive means no such curve, though single readings can be large or run the other way.
Potency means the concentration at half of the fitted maximal effect.

The nature of this assay: Primary qHTS for inhibitors of nuclear receptor binding SET domain protein 2 (NSD2) in an RCH-ACV wild type WT cells (2C) (AID 1645877). Further: nearly all actives have a fitted effect of over 70% in size. The following applies: RCH-ACV (leukaemia line) NSD2 WT (2C) viability, CellTiter-Glo, 72 h; series mostly up to 44.9 µM.
For the molecule `CN[C@@H]1[C@@H](O)[C@@H](O[C@@H]2[C@@H](O)[C@H](O[C@H]3O[C@@H]([C@@H](C)NC)CC[C@H]3N)[C@@H](N)C[C@H]2N)OC[C@]1(C)O`, the Potency result is “inactive”.
`C[N+]1(C)[C@@H]2CC[C@H]1CC(OC(=O)C(O)c1ccccc1)C2` (some centres undefined): the Potency result was “inactive”.
For the molecule `CCNC(=O)[C@@H]1CCCN1C(=O)[C@H](CCCN=C(N)N)NC(=O)[C@H](CC(C)C)NC(=O)[C@@H](CC(C)C)NC(=O)[C@H](Cc1ccc(O)cc1)NC(=O)[C@H](CO)NC(=O)[C@H](Cc1c[nH]c2ccccc12)NC(=O)[C@H](Cc1cnc[nH]1)NC(=O)[C@@H]1CCC(=O)N1`, the Potency result was “inactive”.
With `CC1(CO)CCCC2(C)C1C(OC(=O)c1ccccc1)C=C1C(=O)OCC12O` (centres undefined), the Potency is 1.79 µM (active).
Take `Cn1c(NC[C@@H](N)Cc2ccccc2)nc(-c2ccncc2)c(-c2ccc3ccccc3c2)c1=O`: the Potency was 26.3 µM (active).
Next, `CCCCC(=O)N(Cc1ccc(-c2ccccc2-c2nn[nH]n2)cc1)C(C(=O)O)C(C)C` (centres undefined): “inactive”; `COc1ccc(NS(=O)(=O)c2sc3ccc(Cl)cc3c2C)cc1N1CCNCC1`: 12.9 µM (active); `CCCCc1nc(Cl)c(CO)n1Cc1ccc(-c2ccccc2-c2nnn[nH]2)cc1`: “inactive”.
The same measure for `CCC(=O)c1cc(-c2ccc(Cl)cc2)n(-c2ccc(S(N)(=O)=O)cc2)c1C`: 16.3 µM (active); for `Cc1cc(N=Nc2ccc(S(=O)(=O)Nc3ccccn3)cc2)c(N)cc1O`: 5.78 µM (active).
Consider `Cc1nnsc1C(=O)Nc1ccc(-n2nc(C(F)(F)F)cc2C(F)(F)F)cc1`, for which the Potency was 11.5 µM (active).
Turning to `N#C[C@@H]1C[C@@H]2C[C@@H]2N1C(=O)[C@@H](N)C12CC3CC(CC(O)(C3)C1)C2`, the Potency result was “inactive”.
`CCCCOc1ccc(-c2cncc(C(=O)NCc3cccnc3N3CCOCC3)c2)cc1Cl`: the Potency result is “inactive”.
Turning to `C=CC(=O)N1CCN(C(=O)c2cc(-c3cc(Cl)ccc3Cl)c(Cl)cc2OC)CC1`, the Potency is 8.17 µM (active).
With `C[C@@H](O[C@H]1OCCN(Cc2n[nH]nc2CN(C)C)[C@H]1c1ccc(F)cc1)c1cc(C(F)(F)F)cc(C(F)(F)F)c1`, the Potency was 14.5 µM (active).
With `Cc1cc(CN)cc(C)c1NC(=O)c1ccc(-c2cc(Cl)ccc2Cl)o1`, the Potency is 9.16 µM (active).
Next, `CCCCc1nc(C)c(CC(=S)N(C)C)c(=O)n1Cc1ccc(-c2ccccc2-c2nn[nH]n2)cc1`: “inactive”.
Regarding `CC(=O)N1CCN([C@H]2CCN(C(=O)N(C)[C@H](C)c3cc(C(F)(F)F)cc(C(F)(F)F)c3)[C@@H](c3ccc(F)cc3C)C2)CC1`, the Potency was 14.5 µM (active).
For the molecule `Cc1cc(C)c(-c2csc(NC(=O)c3ccccc3)n2)c(C)c1`, the Potency is 4.09 µM (active).
The same measure for `COc1c(N2CC3CCCNC3C2)c(F)cc2c(=O)c(C(=O)O)cn(C3CC3)c12` (centres undefined): “inactive”; for `CN(CC(=O)N(Cc1ccc(C2CCCCC2)cc1)c1ccc(C(=O)O)cc1)S(=O)(=O)c1c(F)c(F)c(F)c(F)c1F`: 4.59 µM (active).
Consider `CC1OC2O[C@H]3[C@@H](OCC(O)[C@H]3O)OC(=O)C34CCC(C)(C)CC3C3=CCC5C6(C)CC(O)C(OC7OC(CO)C(O)C(O)C7O[C@@H]7OC[C@H](OC(=O)CC(C)(O)CC(=O)OC1C(OC1OCC(O)C(O)C1O)C2O)[C@@H](O)[C@H]7O)C(C)(CO)C6CCC5(C)C3(C)CC4` (some centres undefined), for which the Potency was 4.47 µM (active).
In the case of `COCCNCc1ccc(-c2cc3nccc(Oc4ccc(NC(=S)NC(=O)Cc5ccc(F)cc5)cc4F)c3s2)nc1`, the Potency was 3.25 µM (active) and 2.35 µM (active).
Turning to `Cc1cc(CS(=O)(=O)c2ccccc2)cc(OCc2ccc(CN3CCC[C@@H]3CO)cc2)c1`, the Potency is 18.3 µM (active) and 14.8 µM (active).
